For 28 compounds, morphology score and SARS-CoV-2 infection rate results are on record in the supplement of paper PMC13380429.

The structures appear in SMILES notation.

Experiment [1] relates to Vero E6 infected with SARS-CoV-2. The experiment is described as follows: morphology score (similarity to uninfected cells); higher = more like uninfected cells. The following applies: 24 h.
For experiment [2] the test system is unchanged. The experiment is described as follows: SARS-CoV-2 infection rate relative to infected DMSO; higher = more infection, active = 60 or less. The following applies: 24 h.

In turn, `Cc1cc(-c2nncc3c(C(C)(C)C)c(OCc4ncnn4C)nn23)no1` (10 µM) displayed a morphology score in experiment [1] of 0.149. In addition, the SARS-CoV-2 infection rate in experiment [2] is 95% (inactive).
The compound `COc1[nH]c2ccc(F)cc2c1C(=O)OCC1CCN(CCNS(C)(=O)=O)CC1` (10 µM) yielded a morphology score in experiment [1] of 0.0361. In addition, in experiment [2], the SARS-CoV-2 infection rate is 106% (inactive).
For `Cc1nnsc1C(=O)Nc1ccc(-n2nc(C(F)(F)F)cc2C(F)(F)F)cc1` (10 µM) the same measures were -0.0783 and 106% (inactive).
`O=C(O)c1ccc(Nc2ncc3c(n2)-c2ccc(Cl)cc2C(c2c(F)cccc2F)=NC3)cc1` (10 µM) had a morphology score in experiment [1] of 0.00168. The SARS-CoV-2 infection rate in experiment [2] is 109% (inactive).
For `CCCCNc1nc(N)c2[nH]c(=O)n(Cc3ccc(OCCN(C)C)nc3)c2n1` (10 µM) the same measures were 0.0113 and 103% (inactive).
Regarding `Nc1ccc(S(=O)(=O)NC(=O)c2ccccc2)cc1` [sulfabenzamide] (10 µM), the morphology score in experiment [1] was determined as 0.0893. The SARS-CoV-2 infection rate in experiment [2] was 106% (inactive).
In experiment [1], `O=C(Nc1cnc(Cl)nc1)c1ccc(F)c(F)c1` (10 µM) showed a morphology score of 0.0439. The SARS-CoV-2 infection rate in experiment [2] was 101% (inactive).
For the compound `OC(CN1CCN(c2cccc(Cl)c2)CC1)C(c1ccccc1)c1ccccc1` (stereo unspecified) (10 µM), in experiment [1], the morphology score was -0.0067. Also, in experiment [2], the SARS-CoV-2 infection rate was 96.5% (inactive).
The compound `COC(=O)C[C@](O)(CCCC(C)(C)O)C(=O)O[C@@H]1C(OC)=C[C@]23CCCN2CCc2cc4c(cc2[C@H]13)OCO4` [homoharringtonine] (10 µM) showed a morphology score in experiment [1] of 0.837. The SARS-CoV-2 infection rate in experiment [2] is 23% (active).
For `CCn1cc(C(=O)O)c(=O)c2cc(F)c(N3CCNC(C)C3)c(F)c21` (stereo unspecified) [lomefloxacin] (10 µM) the same measures were 0.0917 and 96.5% (inactive).
As to `Nc1nc(N)nc(NC2CC2)n1` [cyromazine] (10 µM), in experiment [1], the morphology score was found to be 0.128. In addition, the SARS-CoV-2 infection rate in experiment [2] was 86.5% (inactive).
`COc1cc2nc(N3CCN(C(=O)C4CCCO4)CC3)nc(N)c2cc1OC` (stereo unspecified) [terazosin] (10 µM) displayed a morphology score in experiment [1] of -0.108. In addition, the SARS-CoV-2 infection rate in experiment [2] was 110% (inactive).
For `CC(=O)NCCCOc1ccc(C(=O)N2CCC(N3C(=O)CCc4ccccc43)CC2)cc1` (10 µM), the morphology score in experiment [1] came out at 0.184. For the same compound, in experiment [2], the SARS-CoV-2 infection rate is 102% (inactive).
For `O=c1oc2ccccc2c(O)c1Cc1c(O)c2ccccc2oc1=O` [dicoumarol] (10 µM) the same measures were 0.0403 and 108% (inactive).
Taken in the same sequence, the figures for `O=Nc1c(-c2c(O)[nH]c3cc(Br)ccc23)[nH]c2ccccc12` [GSK-3-inhibitor-IX] (0.833333 µM) were -0.0517 and 67% (inactive).
In experiment [1], `CC(C)C[C@H](NC(=O)[C@H](CCc1ccccc1)NC(=O)CN1CCOCC1)C(=O)N[C@@H](Cc1ccccc1)C(=O)N[C@@H](CC(C)C)C(=O)[C@@]1(C)CO1` [carfilzomib] (0.833333 µM) displayed a morphology score of 0.00273. In addition, in experiment [2], the SARS-CoV-2 infection rate is 42% (active).
Compound `Cc1ccc(O)c([C@H](CCN(C(C)C)C(C)C)c2ccccc2)c1` [tolterodine] (10 µM) came in with a morphology score in experiment [1] of 0.35. Also, the SARS-CoV-2 infection rate in experiment [2] was 77.5% (inactive).
Consider `CC1/C=C/C=C/C=C/C=C/C=C/C=C/C=C/C(OC2O[C@H](C)[C@@H](O)[C@H](N)[C@@H]2O)CC(O)C(C(=O)O)C(O)CC(=O)CC(O)CC(O)CC(O)CC(=O)CCCC(=O)CC(=O)OC1C(C)CC(C)C(O)CC(=O)c1ccc(N)cc1` (stereo partly specified) [candicidin] (0.833333 µM), for which, in experiment [1], the morphology score worked out at 0.198. The SARS-CoV-2 infection rate in experiment [2] was 100% (inactive).
Consider `C=C[C@H]1CN2CC[C@H]1C[C@H]2[C@H](O)c1ccnc2ccccc12` [cinchonidine] (10 µM), for which the morphology score in experiment [1] was -0.111. In addition, the SARS-CoV-2 infection rate in experiment [2] is 112% (inactive).
`C[C@@H]1CC[C@H]2[C@@H](C)C(=O)O[C@@H]3O[C@@]4(C)CC[C@@H]1[C@]32OO4` [artemisinin] (10 µM) came in with a morphology score in experiment [1] of -0.0301. In experiment [2], the SARS-CoV-2 infection rate is 106% (inactive).
Regarding `CN(Cc1cnc2nc(N)nc(N)c2n1)c1ccc(C(=O)N[C@@H](CCC(=O)O)C(=O)O)cc1` [methotrexate] (10 µM), the morphology score in experiment [1] is -0.183. In experiment [2], the SARS-CoV-2 infection rate was 100% (inactive).
`CCC(CC)Nc1cc(C)nc(Oc2c(C)cc(C)cc2C)c1C` (10 µM) registered a morphology score in experiment [1] of 0.248. In experiment [2], the SARS-CoV-2 infection rate is 100% (inactive).
In turn, `COc1ccc(CN(CCN(C)C)c2ccccn2)cc1` [mepyramine] (10 µM) displayed a morphology score in experiment [1] of 0.0933. The SARS-CoV-2 infection rate in experiment [2] is 106% (inactive).
Consider `O=C(O)C[CH2][Ge](=[O])[O][Ge](=[O])[CH2]CC(=O)O` [propagermanium] (10 µM), for which the morphology score in experiment [1] is 0.128. Moreover, the SARS-CoV-2 infection rate in experiment [2] is 94% (inactive).
In experiment [1], `CCC(Cc1c(I)cc(I)c(N)c1I)C(=O)O` (stereo unspecified) [iopanic-acid] (10 µM) yielded a morphology score of -0.136. Besides, the SARS-CoV-2 infection rate in experiment [2] was 116% (inactive).
`CCOc1nc2c(N)ncnc2n1CC` (10 µM): the morphology score in experiment [1] amounted to 0.236. Also, in experiment [2], the SARS-CoV-2 infection rate was 88% (inactive).
`CN1[C@@H]2CC[C@H]1C[C@@H](OC(=O)[C@H](CO)c1ccccc1)C2` [hyoscyamine] (10 µM): the morphology score in experiment [1] amounted to 0.139. Further, the SARS-CoV-2 infection rate in experiment [2] is 90.5% (inactive).
Taken in the same sequence, the figures for `Cn1nc(-c2cccc(F)c2)n(C)c1=S` [suritozole] (10 µM) were 0.141 and 101% (inactive).
